Assays:
Experiment in all cases: PBM binding z-score (relative to random genomic background probes); higher = stronger binding; sequences stand for … in GC…GCGATTGACAGCGTAGAATGAAGG
[1] = test system: PPARg:RXRa DBDmut IVT, anti-RXR (DBD mutation: RXRa K156A/R161A, NR concentration 270 nM, RXRa partner concentration 90 nM)
Outline: (§1)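 Binding buffer was PBS pH 7.4 with 2% milk, 0.02% Triton X-100, 1 mM DTT, 0.2 mg/mL BSA and 0.4 mg/ml salmon testes DNA. In it, ligand-free nuclear receptor dimers were incubated 1 h on custom Agilent 4×180K protein-binding microarrays carrying double-stranded probes. Antibodies against each partner (one per run) detected binding, and z-scores were calculated against random background probes after regression normalization of scanned fluorescence.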

[2] = test system: PPARg:RXRa IVT, anti-PPARg (NR concentration 270 nM, RXRa partner concentration 90 nM)
Outline: as §1

[3] = test system: PPARg DBDmut:RXRa IVT, anti-PPARg (DBD mutation: PPARg1 K132A/R137A, NR concentration 270 nM, RXRa partner concentration 90 nM)
Outline: as §1

[4] = test system: PPARg DBDmut IVT, anti-PPARg (DBD mutation: PPARg1 K132A/R137A, NR concentration 270 nM)
Outline: as §1

[5] = test system: PPARg homodimer (NR concentration 180 nM)
Outline: as §1

[6] = test system: PXR:RXRa (NR concentration 270 nM, RXRa partner concentration 90 nM)
Outline: as §1

[7] = test system: PXR homodimer (NR concentration 270 nM)
Outline: as §1

[8] = test system: RARa:RXR (NR concentration 270 nM, RXRa partner concentration 90 nM)
Outline: as §1

[9] = test system: RARa homodimer (NR concentration 270 nM)
Outline: as §1

[10] = test system: RARb:RXRa (NR concentration 270 nM, RXRa partner concentration 90 nM)
Outline: as §1

[11] = test system: RARb homodimer (NR concentration 270 nM)
Outline: as §1

[12] = test system: RARg:RXRa (NR concentration 270 nM, RXRa partner concentration 90 nM)
Outline: as §1

[13] = test system: RARg homodimer (NR concentration 270 nM)
Outline: as §1

[14] = test system: RXRa DBDmut IVT, anti-RXR (DBD mutation: RXRa K156A/R161A, NR concentration 90 nM)
Outline: as §1

[15] = test system: RXRa homodimer (NR concentration 180 nM)
Outline: as §1

[16] = test system: THRa:RXRa (NR concentration 90 nM, RXRa partner concentration 90 nM)
Outline: as §1

[17] = test system: THRa homodimer (NR concentration 90 nM)
Outline: as §1

[18] = test system: VDR homodimer (NR concentration 270 nM)
Outline: as §1

Sequence	PBM binding z-score [1]	PBM binding z-score [2]	PBM binding z-score [3]	PBM binding z-score [4]	PBM binding z-score [5]	PBM binding z-score [6]	PBM binding z-score [7]	PBM binding z-score [8]	PBM binding z-score [9]	PBM binding z-score [10]	PBM binding z-score [11]	PBM binding z-score [12]	PBM binding z-score [13]	PBM binding z-score [14]	PBM binding z-score [15]	PBM binding z-score [16]	PBM binding z-score [17]	PBM binding z-score [18]
CCTGCTAGCTCATGGTCAGCTAATCTACAGTATG	0.183	-0.609	-0.471	-0.109	-0.356	-0.641	-0.376	-0.681	-0.182	-0.0065	-0.424	-0.342	-0.0465	-0.0856	-0.437	-0.44	-0.771	-0.81
TCTCGGAGGACACGACGGTCAGAGCTTTCCAGAG	1.2	0.00965	-1.14	-0.952	-0.596	-0.328	-0.626	-0.317	-0.599	1.91	1.53	0.617	1.65	0.193	0.0986	1.33	0.161	-0.222
GCGACTGGGGCATCAGCAGGTTACCATAACTTAA	3.62	3.27	0.296	-0.965	0.771	-0.0761	-0.654	0.57	-0.145	0.697	0.856	0.955	0.455	-0.108	0.462	1.09	-0.0496	-0.398
ACTATTAGTTGACTTAGGGCAACAGATACGACGC	0.146	0.696	1.18	1.49	0.262	0.159	0.123	0.356	0.66	0.851	0.775	0.939	1.03	0.406	0.426	1.48	0.0505	0.162
TCGAGTAGGTTAGTAGGGGCATTCAGCCAACATA	2.98	3.4	0.408	0.00263	0.668	0.244	0.000181	0.287	0.25	0.637	0.576	0.0411	-0.0163	0.422	0.366	0.542	0.108	0.677
CAAACTAGGTCACGAAAGGTCAAAGGCGAATGAC	8.48	9.08	4.73	2.51	5.53	7.28	2.45	8.15	3.08	5.86	5.95	8.09	8.64	1.99	8.7	5.15	2.55	3.38
ACAGACAGGTGATGAAGGTAACTCTGGCTATCAT	0.0322	0.477	0.353	0.0262	0.0574	-0.19	-0.412	0.0777	-0.252	0.114	-0.162	0.325	0.249	-0.432	0.387	0.0574	-0.327	-0.648
CCTACTGGGCCAAAGGTAATTGATTCCAATGCTC	5.36	4.68	0.0261	0.0447	0.234	-0.286	-0.264	-0.0121	-0.474	0.179	0.00337	0.0107	0.0633	-0.288	0.00386	0.0403	-0.123	-0.113
CAAACTAGGTCACCGGAAGGTCAAAGACCGCATG	8.27	8.78	2.33	1.54	7.7	5.6	1.46	7.13	2.64	5.2	5.49	8.28	7.5	1.49	6.27	4.46	2.95	2.59
CAAACTAGGTCACAGAGGTCAAAATCCGTGCGTA	8.53	9.12	3.39	4.84	4.55	6.48	10.3	6.58	2.93	5.11	5.16	7.05	7.16	3.22	7.21	4.7	2.77	5.94
AGAATGAGGTTATTAAGATCAGGAAATTGCGGTC	2.71	2.49	1.18	0.481	0.657	1.3	0.566	1.3	0.579	1.42	0.491	1.3	0.9	1.99	1.75	2.06	0.497	1.18
GTACCAAGGTGAATAGGTAGTTGATGAGTAGGCG	1.51	1.76	0.536	0.507	0.398	-0.196	-0.0218	0.256	0.745	1.1	0.555	0.67	0.626	-0.423	0.629	1.14	0.657	0.0253
CGAATTAGGTCATTGACAGGACAGTGAATAGTAA	8.21	7.99	4.24	2.12	2.32	1.77	0.55	2.57	0.994	3.73	2.68	4.6	4.22	2.69	2.53	3.33	1.54	1.22
TCTCGGGGGACACGAAAGGTCAGAGCTCGACATC	3.01	4.33	6.64	6.38	5.71	5.07	1.76	5.57	2.64	4.48	4.59	6.13	6.61	2.14	4.9	4.19	2.07	1.57
CCTACTGGGCTATTCAGAGGTCATTGATCATATG	2.84	2.73	0.261	0.0805	2.7	4.9	2.27	4.54	0.714	2.79	3.63	3.55	2.52	1.07	3.56	3.16	1.28	3.02
CGTACTAGGTCAAGGACAGTGAATCTCCGCACGC	7.55	7.47	2.25	1.3	2.34	1.19	0.03	2	1.16	4	3.14	3.81	4.64	1.21	2.53	3.22	2.42	0.444
GGGACGAGGGCATTCGAGTTGATAGCATGGCGAT	1.51	1.47	-0.173	0.189	0.254	3.68	1.37	1.08	0.349	2	1.01	1.19	1.58	2.93	0.775	3.52	-0.0645	3.06
CCTTACGGGTCAAGGTTCTAGCACGGGTGGTACG	1.5	3.25	0.0121	-0.395	2.56	2.98	-0.35	3.97	0.251	4.05	3.2	4.78	4.47	0.551	4.96	2.39	0.0737	1.51
TCATATAGGTAAATGTTAGGTGAAAGTCCGATCT	4.12	2.63	1.47	1.82	1.66	0.918	0.8	1.63	1.9	0.728	0.881	0.623	0.326	2.12	1.09	2.51	1.58	0.982
CCTACTGGGCCAAAAAGGTCATTGGTGCCGATAA	3.78	4.13	-0.644	-0.94	3.28	4.9	5.2	5.26	0.489	4.07	4.58	4.6	4.13	0.562	4.92	3.13	0.738	2.89
AATACAGGGTCACTCGGCCAGAGTAGGTACGAAT	3.09	5.09	2.08	1.63	2.92	3.49	0.336	4.66	0.723	4.39	3.24	5.28	5.06	3.27	5.63	3.4	0.907	2.84
TCATATAGGTAATACAGGTGAGAGTCGGCATCTA	3.93	3.29	1.38	1.56	0.749	0.46	0.623	0.533	1.42	0.457	0.373	0.339	0.708	1.4	0.681	0.631	0.164	0.172
CCGACTTGGGCATAAGGTTACCATAAGCCAGCCC	-0.117	-0.425	-0.991	-1.38	0.34	0.211	-0.364	0.822	-0.32	0.922	0.962	0.45	0.236	-0.0632	0.906	1.84	1.27	-0.535
TTTTGTAGATCAACAGGAGGTTAAGAAAGATCGA	1.26	1.98	1.18	1.43	0.903	0.932	0.512	1.34	1.05	0.73	0.787	1.04	0.47	-0.291	1.23	1.23	0.167	0.336
TCTAGTTGGCCAAAGGTCACACACTCGAAATGCG	2.73	5.56	0.249	0.877	6.18	5.82	1.45	6.89	3.8	4.93	5.04	6.5	6.31	1.5	7.78	3.78	1.77	2.27
CCGACTGGGGCATAAGGTTACCTTAAGCCAGCCC	2.68	3.27	-0.344	-1.61	0.545	0.197	-0.44	1.22	-0.764	1.49	1.66	1.26	0.711	-0.657	0.903	2.3	2.31	-0.441
TAGCCTAGGTCAAATCGGGCCAGTATACGCTATA	1.98	3	0.169	0.237	1.68	2.95	-0.306	2.74	-0.373	3.68	2.7	4.3	4.47	0.997	3.31	4.59	0.89	0.378
CCGACTGGGGCAGAAATGTTACCATACCATCCGG	1.57	0.993	-0.699	-1.22	-0.25	-0.347	-0.252	-0.499	-0.698	0.0353	-0.118	0.0842	0.109	-0.424	0.066	-0.666	-0.0908	-0.0383
AGTCAAAGTTCACTATGTAACGTAAGATTCAGCT	0.152	2.39	1.02	0.578	1.55	3.59	1.72	2.7	0.755	4.57	3.66	4.55	5.44	4.2	3.68	1.36	-0.244	3.86
